# PubChem BioAssay
# Measured potencies and affinities stand elsewhere. Calls of active or inactive are those of the source. Cut-off not given; nearly all actives show IC50 up to about 0.98 µM.
# Biological target: Calcium-dependent protein kinase 1 (Plasmodium falciparum (isolate 3D7)) (UniProt P62344)
# Test: PfCDPK1 kinase inhibitors, biochemical, TCAMS library (AID 1159585);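 further: inhibitors leave more ATP so luminescence rises with inhibition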
# Conditions: recombinant PfCDPK1, Kinase-Glo ATP depletion luminescence
# Chain of Calcium-dependent protein kinase 1 (Plasmodium falciparum (isolate 3D7)) (P62344 whole entry, looked up): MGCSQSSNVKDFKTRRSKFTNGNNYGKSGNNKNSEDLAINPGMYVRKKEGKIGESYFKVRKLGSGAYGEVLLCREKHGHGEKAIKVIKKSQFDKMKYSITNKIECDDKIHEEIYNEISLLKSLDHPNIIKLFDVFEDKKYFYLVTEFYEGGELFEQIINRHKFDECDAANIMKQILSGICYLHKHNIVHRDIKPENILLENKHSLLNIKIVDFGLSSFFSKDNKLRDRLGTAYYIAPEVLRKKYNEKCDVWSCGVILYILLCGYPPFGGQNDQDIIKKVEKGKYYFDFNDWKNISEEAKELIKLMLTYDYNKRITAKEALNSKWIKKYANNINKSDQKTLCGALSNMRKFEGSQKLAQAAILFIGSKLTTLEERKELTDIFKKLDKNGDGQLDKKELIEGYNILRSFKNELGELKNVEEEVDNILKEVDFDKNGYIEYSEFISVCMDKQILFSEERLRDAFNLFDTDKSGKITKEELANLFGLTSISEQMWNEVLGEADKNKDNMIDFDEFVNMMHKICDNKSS
row,Structure (SMILES),outcome
1,COc1cccc(C(=O)Nc2ccc(S(=O)(=O)c3cc4c(cc3OC)CCN(C)CC4)cc2)c1,inactive
2,CCOc1ccc(-c2nonc2NC(=O)c2ccc(F)cc2)cc1OCC,inactive
3,CC(C)CCNC(=O)C1Cc2c([nH]c3cc(Br)ccc23)C2(CCN(Cc3ccccc3)CC2)N1 (stereo unspecified),inactive
4,c1ccc2ncc(CNCCCCCCCCNCc3cnc4ccccc4c3)cc2c1,inactive
5,Cc1cc(N(C)C)nc(Nc2ccc(NC(=O)c3c(F)cccc3F)cc2)n1,inactive
6,O=C(c1ccccc1F)N(Cc1ccc(Cl)cc1)c1ccccn1,inactive
7,N#Cc1ccc(C=Cc2nccc3c2[nH]c2ccccc23)cc1,inactive
8,N#Cc1ccc(CN2CCCN(c3ccc(NC(=O)c4ccc(F)cc4)cc3)CC2)cc1,inactive
9,N#Cc1cccc(C(=O)Nc2cccc(-c3ccc(CN4CCCC4)cc3)c2)c1,inactive
10,CN(C(=O)NCCc1ccccc1)C1CCN(CCCCCNC(=O)/C=C/c2ccc(Cl)c(Cl)c2)CC1,inactive
11,COc1ccccc1-n1ccnc1SCC(=O)Nc1cc(C(F)(F)F)ccc1Cl,inactive
12,O=C(O)/C=C/c1cccc(F)c1F,inactive
13,Cc1cc(N[C@@H](Cc2ccccc2)C(=O)NCc2cccc(F)c2)nc(NCCc2cccs2)n1,inactive
14,CCc1ccc(CN2CCC(CNC(=O)c3cc(-c4ccccc4Cl)cs3)C2)cc1 (stereo unspecified),inactive
15,COc1cccc(-c2ccc3c(-c4cccc(S(C)(=O)=O)c4)cnc(N)c3c2)c1,inactive
16,COc1ccc2c(NN=Cc3ccc(N(C)C)cc3)ccnc2c1,inactive
17,CCCc1cn2c3c(cc(C(=O)N[C@@H](Cc4ccccc4)[C@H](O)CNC4CCCCC4)cc13)N(C)S(=O)(=O)CC2,inactive
18,Cc1cccc2[nH]c(-c3cccc(-c4cccc(NC(=O)CNC(=O)c5ccc(O)cc5)c4)c3)nc12,inactive
19,NC1CCN(CCNCc2cccc(-c3ccc(-c4nc5ccc(F)cc5[nH]4)cc3)c2)C1 (stereo unspecified),inactive
20,OC1CCCN(Cc2cccc(-c3ccc(-c4nc5ccc(C(F)(F)F)cc5[nH]4)cc3)c2)C1 (stereo unspecified),inactive
21,COc1ccc(CNC2Cc3ccccc3C2)cc1-c1ccc(S(=O)(=O)NCCN2CCCC2)cc1,inactive
22,OC(CNCc1ccccc1Oc1ccccc1)c1cc(Br)cs1 (stereo unspecified),inactive
23,CNc1nc(NN=Cc2cc3c(cc2[N+](=O)[O-])OCO3)nc(Nc2cccc(C(F)(F)F)c2)n1,inactive
24,Cc1cc(CNCC(CCNc2cc(=O)c3ccccc3[nH]2)NCc2cc(Br)cc(Br)c2)oc1C (stereo unspecified),inactive
25,CCc1cn2c3c(cc(C(=O)N[C@@H](Cc4ccccc4)[C@H](O)CNC4CCC4)cc13)N(C)S(=O)(=O)CC2,inactive
26,O=C(Nc1ccc(C(F)(F)F)cc1)c1ccc(S(=O)(=O)NC2CCN(Cc3ccccc3)C2)cc1 (stereo unspecified),inactive
